# Measurements taken from article PMC7862700, “An all-to-all approach to the identification of sequence-specific readers for epigenetic DNA modifications on cytosine”.
# Experiments:
# Assay in all cases: DAPPL (digital affinity profiling via proximity ligation, sequencing); 10 mM Tris-HCl pH 7.5, 50 mM NaCl, 1 mM DTT, 4% glycerol, room temperature, 30 min; GST-TFs on glutathione beads, 16-mer random dsDNA library, 0.1% formaldehyde crosslink after washing; high values mean tight binding
# Conditions in all cases: protein: recombinant; tags: N-terminal GST; dsDNA, one strand shown
# FLI1 = target: T1, FLI1 (Homo sapiens, UniProt Q01543 1-452)
# T1 sequence: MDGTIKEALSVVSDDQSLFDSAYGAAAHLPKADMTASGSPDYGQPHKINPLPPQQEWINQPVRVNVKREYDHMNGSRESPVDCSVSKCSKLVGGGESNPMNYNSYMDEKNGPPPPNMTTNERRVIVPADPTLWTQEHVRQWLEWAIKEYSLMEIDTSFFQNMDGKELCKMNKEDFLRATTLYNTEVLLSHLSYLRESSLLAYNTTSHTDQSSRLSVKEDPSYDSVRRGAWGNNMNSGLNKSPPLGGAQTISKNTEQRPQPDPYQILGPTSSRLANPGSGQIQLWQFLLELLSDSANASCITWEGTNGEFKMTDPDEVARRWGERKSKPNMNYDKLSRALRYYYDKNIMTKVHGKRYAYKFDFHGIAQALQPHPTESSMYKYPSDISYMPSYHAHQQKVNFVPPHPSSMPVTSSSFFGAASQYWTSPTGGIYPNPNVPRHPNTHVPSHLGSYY
# Procedure, shortened: (§1)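 Pools were built from human transcription factors expressed in yeast as GST fusions, captured on glutathione beads and DNA-barcoded, along with a tag-only sample. Incubation with 200 nmole of a 16-mer random double-stranded DNA library lasted 30 min at room temperature in Tris/NaCl/DTT/glycerol buffer, and was followed by washing, 0.1% formaldehyde crosslinking, proximity ligation, PCR amplification and Illumina NextSeq500 sequencing. Binding signal is the quotient of each hexamer's read frequency for a factor and its frequency for the tag-only sample.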
# ELK1 = target: T2, ELK1 (Homo sapiens, UniProt P19419 1-428)
# T2 sequence: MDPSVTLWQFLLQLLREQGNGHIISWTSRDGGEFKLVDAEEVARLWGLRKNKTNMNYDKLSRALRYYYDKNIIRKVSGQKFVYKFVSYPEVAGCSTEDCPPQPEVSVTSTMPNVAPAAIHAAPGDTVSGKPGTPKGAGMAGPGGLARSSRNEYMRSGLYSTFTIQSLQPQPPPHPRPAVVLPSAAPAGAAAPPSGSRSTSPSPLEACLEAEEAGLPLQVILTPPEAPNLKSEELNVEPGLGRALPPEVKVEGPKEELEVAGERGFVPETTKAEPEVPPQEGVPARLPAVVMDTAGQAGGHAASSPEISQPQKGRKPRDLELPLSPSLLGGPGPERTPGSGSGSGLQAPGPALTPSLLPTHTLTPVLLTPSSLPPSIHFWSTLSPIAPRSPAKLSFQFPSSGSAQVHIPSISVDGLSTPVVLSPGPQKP
# Procedure, shortened: as §1
# GABPA = target: T3, GABPA (Homo sapiens, UniProt Q06546 1-454)
# T3 sequence: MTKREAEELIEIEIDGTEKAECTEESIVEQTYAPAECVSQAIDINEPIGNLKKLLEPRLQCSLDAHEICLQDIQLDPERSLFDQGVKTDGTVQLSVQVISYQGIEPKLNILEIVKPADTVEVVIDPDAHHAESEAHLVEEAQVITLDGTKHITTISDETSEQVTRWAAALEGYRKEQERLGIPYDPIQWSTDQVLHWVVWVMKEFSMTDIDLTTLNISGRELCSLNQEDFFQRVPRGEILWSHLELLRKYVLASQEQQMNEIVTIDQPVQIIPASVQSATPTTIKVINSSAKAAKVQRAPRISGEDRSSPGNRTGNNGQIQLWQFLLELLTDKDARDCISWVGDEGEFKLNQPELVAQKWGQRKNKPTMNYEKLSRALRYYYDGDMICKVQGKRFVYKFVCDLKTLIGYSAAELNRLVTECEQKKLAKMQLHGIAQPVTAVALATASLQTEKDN
# Procedure, shortened: as §1
# ERG = target: T4, ERG (Homo sapiens, UniProt P11308 1-479)
# T4 sequence: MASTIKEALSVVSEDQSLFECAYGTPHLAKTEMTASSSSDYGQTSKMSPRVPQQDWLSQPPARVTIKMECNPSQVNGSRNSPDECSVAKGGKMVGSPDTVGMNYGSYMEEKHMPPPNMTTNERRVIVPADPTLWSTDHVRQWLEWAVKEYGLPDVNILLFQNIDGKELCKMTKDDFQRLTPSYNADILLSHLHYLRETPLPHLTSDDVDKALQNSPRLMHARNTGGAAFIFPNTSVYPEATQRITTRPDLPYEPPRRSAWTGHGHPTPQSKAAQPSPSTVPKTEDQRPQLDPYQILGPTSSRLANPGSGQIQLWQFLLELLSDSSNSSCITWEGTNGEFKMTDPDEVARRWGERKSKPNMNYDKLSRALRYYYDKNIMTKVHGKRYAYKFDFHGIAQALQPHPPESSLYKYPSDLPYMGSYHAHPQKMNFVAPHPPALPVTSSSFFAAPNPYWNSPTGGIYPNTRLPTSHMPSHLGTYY
# Procedure, shortened: as §1
# ELF1 = ELF1 (Homo sapiens, UniProt P32519 1-619)
# Procedure, shortened: as §1
# EHF = target: T5, EHF (Homo sapiens, UniProt Q9NZC4 1-300)
# T5 sequence: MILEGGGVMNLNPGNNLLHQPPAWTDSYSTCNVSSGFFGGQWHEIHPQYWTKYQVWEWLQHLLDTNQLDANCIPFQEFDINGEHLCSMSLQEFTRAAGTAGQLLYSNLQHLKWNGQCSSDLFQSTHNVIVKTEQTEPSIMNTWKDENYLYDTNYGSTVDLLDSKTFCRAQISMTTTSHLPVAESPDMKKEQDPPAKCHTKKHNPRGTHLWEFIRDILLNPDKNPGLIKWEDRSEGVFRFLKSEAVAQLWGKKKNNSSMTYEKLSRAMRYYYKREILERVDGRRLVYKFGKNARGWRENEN
# Procedure, shortened: as §1
# SPI1 = SPI1 (Homo sapiens, UniProt P17947 1-270)
# Procedure, shortened: as §1
# SPIB = SPIB (Homo sapiens, UniProt Q01892 1-262)
# Procedure, shortened: as §1
# ELK3 = target: T6, ELK3 (Homo sapiens, UniProt P41970 1-407)
# T6 sequence: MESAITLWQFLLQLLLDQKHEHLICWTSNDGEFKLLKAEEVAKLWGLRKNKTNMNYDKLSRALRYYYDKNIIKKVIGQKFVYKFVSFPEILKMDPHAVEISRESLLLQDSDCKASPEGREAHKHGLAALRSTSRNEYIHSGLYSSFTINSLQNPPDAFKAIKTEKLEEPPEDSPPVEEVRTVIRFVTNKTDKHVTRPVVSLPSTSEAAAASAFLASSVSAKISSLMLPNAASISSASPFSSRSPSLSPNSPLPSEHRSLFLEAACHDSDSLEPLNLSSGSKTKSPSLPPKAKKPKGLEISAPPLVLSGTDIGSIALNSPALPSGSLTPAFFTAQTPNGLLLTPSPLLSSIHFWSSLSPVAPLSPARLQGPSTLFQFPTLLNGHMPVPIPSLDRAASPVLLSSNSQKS
# Procedure, shortened: as §1
# FEV = target: T7, FEV (Homo sapiens, UniProt Q99581 1-238)
# T7 sequence: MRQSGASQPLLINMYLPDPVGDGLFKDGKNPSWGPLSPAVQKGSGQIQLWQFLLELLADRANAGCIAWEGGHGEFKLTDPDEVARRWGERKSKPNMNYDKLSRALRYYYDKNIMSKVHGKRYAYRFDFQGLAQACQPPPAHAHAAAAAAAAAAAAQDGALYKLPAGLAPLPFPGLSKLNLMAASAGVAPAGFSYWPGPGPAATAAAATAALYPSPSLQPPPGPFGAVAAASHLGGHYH
# Procedure, shortened: as §1
# ETV5 = ETV5 (Homo sapiens, UniProt P41161 1-510)
# Procedure, shortened: as §1
# SPIC = target: T8, SPIC (Homo sapiens, UniProt Q8N5J4 1-248)
# T8 sequence: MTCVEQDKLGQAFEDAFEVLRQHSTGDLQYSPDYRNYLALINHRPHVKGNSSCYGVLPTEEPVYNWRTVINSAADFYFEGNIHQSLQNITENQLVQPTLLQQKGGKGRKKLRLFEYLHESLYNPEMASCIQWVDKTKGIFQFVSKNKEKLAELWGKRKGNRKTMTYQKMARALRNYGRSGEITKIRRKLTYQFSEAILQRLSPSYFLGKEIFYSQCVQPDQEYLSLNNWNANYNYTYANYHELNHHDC
# Procedure, shortened: as §1
# ELF4 = ELF4 (Homo sapiens, UniProt Q99607 1-663)
# Procedure, shortened: as §1
# ELK4 = target: T9, ELK4 (Homo sapiens, UniProt P28324-2 1-405)
# T9 sequence: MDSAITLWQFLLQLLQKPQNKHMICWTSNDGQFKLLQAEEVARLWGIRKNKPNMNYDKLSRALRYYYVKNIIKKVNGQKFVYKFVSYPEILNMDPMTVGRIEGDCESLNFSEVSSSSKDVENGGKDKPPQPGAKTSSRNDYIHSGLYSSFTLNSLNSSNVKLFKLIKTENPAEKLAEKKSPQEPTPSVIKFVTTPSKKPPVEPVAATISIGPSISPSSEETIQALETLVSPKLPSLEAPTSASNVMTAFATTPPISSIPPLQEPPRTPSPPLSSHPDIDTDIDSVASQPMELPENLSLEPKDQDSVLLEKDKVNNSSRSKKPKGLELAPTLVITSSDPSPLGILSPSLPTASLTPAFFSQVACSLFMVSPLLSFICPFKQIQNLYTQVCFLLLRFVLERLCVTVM
# Procedure, shortened: as §1
# ETV2 = target: T10, ETV2 (Homo sapiens, UniProt O00321 1-342)
# T10 sequence: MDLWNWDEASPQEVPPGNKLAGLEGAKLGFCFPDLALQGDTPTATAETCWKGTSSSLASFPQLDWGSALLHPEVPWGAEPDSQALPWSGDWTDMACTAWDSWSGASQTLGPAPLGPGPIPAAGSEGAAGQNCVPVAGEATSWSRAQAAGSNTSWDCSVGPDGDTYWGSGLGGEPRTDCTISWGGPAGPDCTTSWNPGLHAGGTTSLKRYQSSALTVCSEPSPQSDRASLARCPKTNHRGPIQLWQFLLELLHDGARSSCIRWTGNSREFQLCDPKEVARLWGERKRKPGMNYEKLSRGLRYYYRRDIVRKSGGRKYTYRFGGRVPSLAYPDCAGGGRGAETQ
# Procedure, shortened: as §1
# ELF3 = target: T11, ELF3 (Homo sapiens, UniProt P78545 1-371)
# T11 sequence: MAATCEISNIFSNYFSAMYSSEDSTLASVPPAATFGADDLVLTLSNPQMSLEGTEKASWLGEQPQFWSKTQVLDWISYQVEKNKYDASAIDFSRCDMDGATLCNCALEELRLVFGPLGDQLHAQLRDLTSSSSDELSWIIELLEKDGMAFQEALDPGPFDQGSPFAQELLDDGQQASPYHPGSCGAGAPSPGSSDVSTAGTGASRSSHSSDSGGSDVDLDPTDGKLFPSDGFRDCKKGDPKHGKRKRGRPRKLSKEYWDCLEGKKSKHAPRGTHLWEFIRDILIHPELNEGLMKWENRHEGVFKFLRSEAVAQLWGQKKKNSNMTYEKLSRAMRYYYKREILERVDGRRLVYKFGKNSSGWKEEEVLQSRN
# Procedure, shortened: as §1
# ETV1 = ETV1 (Homo sapiens, UniProt P50549 1-477)
# Procedure, shortened: as §1
# Sequence of ELF1 (P32519 whole entry): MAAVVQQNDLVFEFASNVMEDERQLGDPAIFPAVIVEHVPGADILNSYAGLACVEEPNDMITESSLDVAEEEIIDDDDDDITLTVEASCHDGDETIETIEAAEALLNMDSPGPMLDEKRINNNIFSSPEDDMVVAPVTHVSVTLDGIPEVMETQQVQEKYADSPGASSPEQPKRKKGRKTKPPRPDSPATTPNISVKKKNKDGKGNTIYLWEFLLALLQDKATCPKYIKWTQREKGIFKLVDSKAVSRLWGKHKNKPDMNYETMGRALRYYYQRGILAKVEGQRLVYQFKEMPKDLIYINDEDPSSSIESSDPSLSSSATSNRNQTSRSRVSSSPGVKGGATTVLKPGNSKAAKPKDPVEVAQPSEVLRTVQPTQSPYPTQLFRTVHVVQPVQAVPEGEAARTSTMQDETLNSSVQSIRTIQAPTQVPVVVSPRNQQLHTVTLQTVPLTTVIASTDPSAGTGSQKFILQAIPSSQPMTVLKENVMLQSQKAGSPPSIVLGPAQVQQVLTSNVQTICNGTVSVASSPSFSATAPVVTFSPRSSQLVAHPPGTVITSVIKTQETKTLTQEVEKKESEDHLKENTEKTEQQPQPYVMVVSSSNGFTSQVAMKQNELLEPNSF
# Sequence of ETV1 (P50549 whole entry): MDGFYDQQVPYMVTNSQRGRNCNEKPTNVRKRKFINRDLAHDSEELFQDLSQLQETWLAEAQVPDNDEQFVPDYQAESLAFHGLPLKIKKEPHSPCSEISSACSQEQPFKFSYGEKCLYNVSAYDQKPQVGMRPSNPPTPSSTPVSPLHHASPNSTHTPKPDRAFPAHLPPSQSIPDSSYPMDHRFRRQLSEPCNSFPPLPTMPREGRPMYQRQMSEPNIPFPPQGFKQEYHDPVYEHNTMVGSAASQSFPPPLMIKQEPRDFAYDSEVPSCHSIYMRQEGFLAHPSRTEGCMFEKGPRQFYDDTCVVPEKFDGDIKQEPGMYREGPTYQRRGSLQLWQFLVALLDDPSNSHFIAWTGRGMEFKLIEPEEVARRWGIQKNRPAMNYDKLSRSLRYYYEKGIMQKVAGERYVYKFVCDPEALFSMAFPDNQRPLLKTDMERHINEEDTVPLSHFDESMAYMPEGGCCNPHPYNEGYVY
# Sequence of ELF4 (Q99607 whole entry): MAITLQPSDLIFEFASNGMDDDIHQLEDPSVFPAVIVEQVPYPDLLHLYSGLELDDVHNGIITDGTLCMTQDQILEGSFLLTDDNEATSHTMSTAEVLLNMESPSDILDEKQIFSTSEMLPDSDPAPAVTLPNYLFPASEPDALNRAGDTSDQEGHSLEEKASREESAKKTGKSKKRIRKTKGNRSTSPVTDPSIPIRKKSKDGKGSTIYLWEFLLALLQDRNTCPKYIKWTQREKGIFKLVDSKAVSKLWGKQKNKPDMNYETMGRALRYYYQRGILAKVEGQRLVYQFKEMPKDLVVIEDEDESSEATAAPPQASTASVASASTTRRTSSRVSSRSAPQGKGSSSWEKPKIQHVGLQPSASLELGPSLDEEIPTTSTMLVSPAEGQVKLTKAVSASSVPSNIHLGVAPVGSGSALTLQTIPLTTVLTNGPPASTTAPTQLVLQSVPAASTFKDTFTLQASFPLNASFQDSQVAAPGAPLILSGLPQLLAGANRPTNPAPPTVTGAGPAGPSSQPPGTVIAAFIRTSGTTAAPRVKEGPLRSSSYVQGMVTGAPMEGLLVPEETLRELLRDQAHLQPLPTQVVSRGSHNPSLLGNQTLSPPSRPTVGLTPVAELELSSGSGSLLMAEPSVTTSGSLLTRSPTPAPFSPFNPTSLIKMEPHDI
# Sequence of ETV5 (P41161 whole entry): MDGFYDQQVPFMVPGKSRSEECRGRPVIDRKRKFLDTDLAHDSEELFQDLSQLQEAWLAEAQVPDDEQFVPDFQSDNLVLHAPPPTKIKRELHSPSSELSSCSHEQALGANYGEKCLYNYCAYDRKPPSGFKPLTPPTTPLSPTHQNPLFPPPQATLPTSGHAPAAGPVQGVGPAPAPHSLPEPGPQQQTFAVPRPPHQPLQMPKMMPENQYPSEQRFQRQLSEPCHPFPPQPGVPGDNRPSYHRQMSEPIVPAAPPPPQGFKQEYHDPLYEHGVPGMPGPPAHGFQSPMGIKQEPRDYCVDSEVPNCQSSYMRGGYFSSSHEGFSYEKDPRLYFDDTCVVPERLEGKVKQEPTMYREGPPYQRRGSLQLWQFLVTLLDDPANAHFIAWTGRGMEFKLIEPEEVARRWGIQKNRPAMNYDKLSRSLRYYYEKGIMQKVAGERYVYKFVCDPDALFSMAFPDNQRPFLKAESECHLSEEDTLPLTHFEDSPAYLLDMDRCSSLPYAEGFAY
# Sequence of SPIB (Q01892 whole entry): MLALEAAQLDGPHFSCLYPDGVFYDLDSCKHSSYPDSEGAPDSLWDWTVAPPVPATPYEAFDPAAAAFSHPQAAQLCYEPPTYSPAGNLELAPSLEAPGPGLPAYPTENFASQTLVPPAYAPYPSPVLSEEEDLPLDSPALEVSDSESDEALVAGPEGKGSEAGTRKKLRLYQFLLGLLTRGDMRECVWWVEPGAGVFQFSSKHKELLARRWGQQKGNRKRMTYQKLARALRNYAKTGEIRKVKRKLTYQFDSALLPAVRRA
Sequence,binding signal (FLI1),binding signal (ELK1),binding signal (GABPA),binding signal (ERG),binding signal (ELF1),binding signal (EHF),binding signal (SPI1),binding signal (SPIB),binding signal (ELK3),binding signal (FEV),binding signal (ETV5),binding signal (SPIC),binding signal (ELF4),binding signal (ELK4),binding signal (ETV2),binding signal (ELF3),binding signal (ETV1)
ACATGT,"1.23 fold enrichment (6-mer frequency, TF over GST control)","1.14 fold enrichment (6-mer frequency, TF over GST control)","1.05 fold enrichment (6-mer frequency, TF over GST control)","1.11 fold enrichment (6-mer frequency, TF over GST control)","1.19 fold enrichment (6-mer frequency, TF over GST control)","1.09 fold enrichment (6-mer frequency, TF over GST control)","1.14 fold enrichment (6-mer frequency, TF over GST control)","1.15 fold enrichment (6-mer frequency, TF over GST control)","1.06 fold enrichment (6-mer frequency, TF over GST control)","1.03 fold enrichment (6-mer frequency, TF over GST control)","1.16 fold enrichment (6-mer frequency, TF over GST control)","1.13 fold enrichment (6-mer frequency, TF over GST control)","1.15 fold enrichment (6-mer frequency, TF over GST control)","1.27 fold enrichment (6-mer frequency, TF over GST control)","1.21 fold enrichment (6-mer frequency, TF over GST control)","1.02 fold enrichment (6-mer frequency, TF over GST control)","1.09 fold enrichment (6-mer frequency, TF over GST control)"
TCCGGG,"1.54 fold enrichment (6-mer frequency, TF over GST control)","1.55 fold enrichment (6-mer frequency, TF over GST control)","1.35 fold enrichment (6-mer frequency, TF over GST control)","1.56 fold enrichment (6-mer frequency, TF over GST control)","1.48 fold enrichment (6-mer frequency, TF over GST control)","1.48 fold enrichment (6-mer frequency, TF over GST control)","1.4 fold enrichment (6-mer frequency, TF over GST control)","1.65 fold enrichment (6-mer frequency, TF over GST control)","1.46 fold enrichment (6-mer frequency, TF over GST control)","1.36 fold enrichment (6-mer frequency, TF over GST control)","1.69 fold enrichment (6-mer frequency, TF over GST control)","1.63 fold enrichment (6-mer frequency, TF over GST control)","1.41 fold enrichment (6-mer frequency, TF over GST control)","1.37 fold enrichment (6-mer frequency, TF over GST control)","1.5 fold enrichment (6-mer frequency, TF over GST control)","1.41 fold enrichment (6-mer frequency, TF over GST control)","1.59 fold enrichment (6-mer frequency, TF over GST control)"
TGTCAT,"1.24 fold enrichment (6-mer frequency, TF over GST control)","1.08 fold enrichment (6-mer frequency, TF over GST control)","1.18 fold enrichment (6-mer frequency, TF over GST control)","1.11 fold enrichment (6-mer frequency, TF over GST control)","1.15 fold enrichment (6-mer frequency, TF over GST control)","1.17 fold enrichment (6-mer frequency, TF over GST control)","1.09 fold enrichment (6-mer frequency, TF over GST control)","1.2 fold enrichment (6-mer frequency, TF over GST control)","1.04 fold enrichment (6-mer frequency, TF over GST control)","1.1 fold enrichment (6-mer frequency, TF over GST control)","1.18 fold enrichment (6-mer frequency, TF over GST control)","1.16 fold enrichment (6-mer frequency, TF over GST control)","1.13 fold enrichment (6-mer frequency, TF over GST control)","1.08 fold enrichment (6-mer frequency, TF over GST control)","1.11 fold enrichment (6-mer frequency, TF over GST control)","1.06 fold enrichment (6-mer frequency, TF over GST control)","1.18 fold enrichment (6-mer frequency, TF over GST control)"
